According to ChEMBL document CHEMBL1961873, “Compounds: GSK PKIS; Assays: Nanosyn kinase panel” (2012):

Key:
[1] = target: T1, Serine/threonine-protein kinase TBK1 (Homo sapiens) (UniProt Q9UHD2); settings: at 1 µM;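 also: values are mean inhibition of TBK1, screened as part of the GSK published kinase inhibitor set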
T1 sequence (whole entry): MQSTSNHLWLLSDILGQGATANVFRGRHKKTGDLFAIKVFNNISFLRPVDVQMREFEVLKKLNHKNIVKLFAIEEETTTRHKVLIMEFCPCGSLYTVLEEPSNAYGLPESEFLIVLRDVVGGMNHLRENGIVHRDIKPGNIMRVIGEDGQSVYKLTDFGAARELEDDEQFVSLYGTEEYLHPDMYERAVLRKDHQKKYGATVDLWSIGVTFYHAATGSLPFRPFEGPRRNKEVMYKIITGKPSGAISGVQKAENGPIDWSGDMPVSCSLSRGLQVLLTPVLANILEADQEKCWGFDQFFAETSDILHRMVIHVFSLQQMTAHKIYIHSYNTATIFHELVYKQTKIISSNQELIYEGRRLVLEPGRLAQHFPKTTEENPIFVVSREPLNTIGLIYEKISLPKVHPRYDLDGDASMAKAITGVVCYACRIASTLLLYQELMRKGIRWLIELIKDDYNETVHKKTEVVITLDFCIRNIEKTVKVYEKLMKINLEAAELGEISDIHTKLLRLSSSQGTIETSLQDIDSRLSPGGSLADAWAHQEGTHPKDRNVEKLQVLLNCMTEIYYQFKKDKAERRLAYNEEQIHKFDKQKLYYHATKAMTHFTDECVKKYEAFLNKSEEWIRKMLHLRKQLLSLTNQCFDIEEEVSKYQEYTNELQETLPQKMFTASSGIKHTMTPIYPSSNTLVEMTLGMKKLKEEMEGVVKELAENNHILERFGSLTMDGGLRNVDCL

[2] = target: T2, Testis-specific serine/threonine-protein kinase 1 (Homo sapiens) (UniProt Q9BXA7); settings: at 0.1 µM
T2 sequence (whole entry): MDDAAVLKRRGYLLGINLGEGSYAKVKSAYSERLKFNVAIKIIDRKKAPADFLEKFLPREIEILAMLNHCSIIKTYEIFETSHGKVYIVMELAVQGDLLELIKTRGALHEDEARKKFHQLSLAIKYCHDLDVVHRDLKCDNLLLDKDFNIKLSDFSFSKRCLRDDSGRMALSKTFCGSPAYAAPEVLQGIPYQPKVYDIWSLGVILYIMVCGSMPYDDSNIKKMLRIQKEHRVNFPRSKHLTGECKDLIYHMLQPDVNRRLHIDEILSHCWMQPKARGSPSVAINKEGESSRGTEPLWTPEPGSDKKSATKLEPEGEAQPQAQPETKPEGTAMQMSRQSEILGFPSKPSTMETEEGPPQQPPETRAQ

[3] = target: T2, Testis-specific serine/threonine-protein kinase 1 (Homo sapiens); settings: at 1 µM
[4] = target: T3, Testis-specific serine/threonine-protein kinase 2 (Homo sapiens) (UniProt Q96PF2); settings: at 0.1 µM
T3 sequence (whole entry): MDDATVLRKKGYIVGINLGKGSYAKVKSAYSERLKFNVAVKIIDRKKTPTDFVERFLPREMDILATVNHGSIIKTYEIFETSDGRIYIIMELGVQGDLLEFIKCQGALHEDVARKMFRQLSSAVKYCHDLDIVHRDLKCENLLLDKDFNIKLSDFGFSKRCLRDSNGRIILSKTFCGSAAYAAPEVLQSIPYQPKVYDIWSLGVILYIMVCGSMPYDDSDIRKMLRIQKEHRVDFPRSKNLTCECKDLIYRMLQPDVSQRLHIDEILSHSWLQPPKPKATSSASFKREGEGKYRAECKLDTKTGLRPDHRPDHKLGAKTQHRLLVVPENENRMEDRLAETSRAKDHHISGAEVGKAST

[5] = target: T3, Testis-specific serine/threonine-protein kinase 2 (Homo sapiens); settings: at 1 µM
[6] = target: Casein kinase I isoform alpha (Homo sapiens) (UniProt P48729); settings: at 0.1 µM
[7] = target: Casein kinase I isoform alpha (Homo sapiens) (UniProt P48729); settings: at 1 µM
[8] = target: Casein kinase I isoform gamma-1 (Homo sapiens) (UniProt Q9HCP0); settings: at 0.1 µM
[9] = target: Casein kinase I isoform gamma-1 (Homo sapiens) (UniProt Q9HCP0); settings: at 1 µM
[10] = target: Casein kinase I isoform gamma-2 (Homo sapiens) (UniProt P78368); settings: at 0.1 µM
[11] = target: Casein kinase I isoform gamma-2 (Homo sapiens) (UniProt P78368); settings: at 1 µM
[12] = target: Casein kinase I isoform gamma-3 (Homo sapiens) (UniProt Q9Y6M4); settings: at 0.1 µM
[13] = target: Casein kinase I isoform gamma-3 (Homo sapiens) (UniProt Q9Y6M4); settings: at 1 µM
[14] = target: Cyclin-dependent kinase 1 (Homo sapiens) (UniProt P06493); settings: at 0.1 µM
[15] = target: Cyclin-dependent kinase 1 (Homo sapiens) (UniProt P06493); settings: at 1 µM
[16] = target: Cyclin-dependent kinase 2 (Homo sapiens) (UniProt P24941); settings: at 0.1 µM
[17] = target: Cyclin-dependent kinase 2 (Homo sapiens) (UniProt P24941); settings: at 1 µM
[18] = target: Cyclin-dependent kinase 2 (Homo sapiens) (UniProt P24941); settings: at 0.1 µM; remark: listed apart in the source
[19] = target: Cyclin-dependent kinase 2 (Homo sapiens) (UniProt P24941); settings: at 1 µM; remark: listed apart in the source
[20] = target: CDK3/Cyclin E (Homo sapiens) (UniProt P24864+Q00526); settings: at 0.1 µM;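 also: reported percentages are mean inhibition values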
CDK3/Cyclin E (Homo sapiens), sequence (P24864 whole entry, looked up): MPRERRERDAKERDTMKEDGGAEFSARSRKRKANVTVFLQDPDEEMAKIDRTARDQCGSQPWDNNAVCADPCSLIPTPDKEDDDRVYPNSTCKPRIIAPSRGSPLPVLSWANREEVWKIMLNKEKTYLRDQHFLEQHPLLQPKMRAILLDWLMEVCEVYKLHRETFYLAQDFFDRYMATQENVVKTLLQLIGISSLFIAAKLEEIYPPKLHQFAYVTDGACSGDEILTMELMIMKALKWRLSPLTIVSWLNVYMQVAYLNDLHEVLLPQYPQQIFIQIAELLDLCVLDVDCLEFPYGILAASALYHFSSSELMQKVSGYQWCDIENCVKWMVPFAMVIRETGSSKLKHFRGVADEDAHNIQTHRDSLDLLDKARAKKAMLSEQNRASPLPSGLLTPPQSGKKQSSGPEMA
CDK3/Cyclin E (Homo sapiens), sequence (Q00526 whole entry, looked up): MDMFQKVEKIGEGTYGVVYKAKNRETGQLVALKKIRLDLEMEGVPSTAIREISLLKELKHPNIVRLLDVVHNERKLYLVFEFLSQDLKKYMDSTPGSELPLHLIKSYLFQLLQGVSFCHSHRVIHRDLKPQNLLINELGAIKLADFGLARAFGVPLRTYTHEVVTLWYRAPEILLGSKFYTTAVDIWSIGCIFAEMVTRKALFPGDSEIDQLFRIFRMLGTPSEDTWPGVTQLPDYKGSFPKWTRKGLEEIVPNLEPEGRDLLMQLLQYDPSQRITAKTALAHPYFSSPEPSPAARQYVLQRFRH

Casein kinase I isoform gamma-2 (Homo sapiens), sequence (P78368 whole entry, looked up, canonical isoform): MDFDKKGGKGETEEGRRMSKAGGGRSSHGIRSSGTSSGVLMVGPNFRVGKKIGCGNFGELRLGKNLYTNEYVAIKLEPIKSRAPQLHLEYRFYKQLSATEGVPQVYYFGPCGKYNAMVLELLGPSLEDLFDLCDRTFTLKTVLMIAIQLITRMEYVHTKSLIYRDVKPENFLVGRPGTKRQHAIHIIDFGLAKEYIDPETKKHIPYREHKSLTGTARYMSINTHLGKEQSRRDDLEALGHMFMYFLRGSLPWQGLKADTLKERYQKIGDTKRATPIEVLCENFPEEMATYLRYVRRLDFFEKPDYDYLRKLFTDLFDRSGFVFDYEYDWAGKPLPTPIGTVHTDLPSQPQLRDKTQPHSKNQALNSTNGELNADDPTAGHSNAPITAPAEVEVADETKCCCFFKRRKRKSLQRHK
Cyclin-dependent kinase 1 (Homo sapiens), sequence (P06493 whole entry, looked up): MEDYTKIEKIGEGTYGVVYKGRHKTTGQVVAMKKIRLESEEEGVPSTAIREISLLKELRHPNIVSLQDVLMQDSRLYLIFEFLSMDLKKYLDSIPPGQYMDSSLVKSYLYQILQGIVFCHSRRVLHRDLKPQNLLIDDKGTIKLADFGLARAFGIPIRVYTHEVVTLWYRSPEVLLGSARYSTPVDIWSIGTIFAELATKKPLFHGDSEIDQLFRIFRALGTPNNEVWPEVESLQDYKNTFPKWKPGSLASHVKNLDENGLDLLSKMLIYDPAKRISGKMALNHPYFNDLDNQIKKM
Casein kinase I isoform gamma-3 (Homo sapiens), sequence (Q9Y6M4 whole entry, looked up, canonical isoform): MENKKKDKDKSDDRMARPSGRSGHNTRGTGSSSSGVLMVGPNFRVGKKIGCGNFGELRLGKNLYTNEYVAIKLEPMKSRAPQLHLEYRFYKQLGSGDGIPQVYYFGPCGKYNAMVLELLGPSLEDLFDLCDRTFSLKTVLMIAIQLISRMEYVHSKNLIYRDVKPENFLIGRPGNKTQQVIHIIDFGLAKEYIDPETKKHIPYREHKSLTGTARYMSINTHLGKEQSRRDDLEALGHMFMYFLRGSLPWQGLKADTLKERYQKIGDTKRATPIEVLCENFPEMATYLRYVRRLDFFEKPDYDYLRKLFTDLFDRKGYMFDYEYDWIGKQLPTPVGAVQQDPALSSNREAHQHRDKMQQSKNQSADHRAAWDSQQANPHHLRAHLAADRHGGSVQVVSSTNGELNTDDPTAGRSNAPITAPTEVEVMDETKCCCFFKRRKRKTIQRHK
Casein kinase I isoform alpha (Homo sapiens), sequence (P48729 2-337 limits assumed): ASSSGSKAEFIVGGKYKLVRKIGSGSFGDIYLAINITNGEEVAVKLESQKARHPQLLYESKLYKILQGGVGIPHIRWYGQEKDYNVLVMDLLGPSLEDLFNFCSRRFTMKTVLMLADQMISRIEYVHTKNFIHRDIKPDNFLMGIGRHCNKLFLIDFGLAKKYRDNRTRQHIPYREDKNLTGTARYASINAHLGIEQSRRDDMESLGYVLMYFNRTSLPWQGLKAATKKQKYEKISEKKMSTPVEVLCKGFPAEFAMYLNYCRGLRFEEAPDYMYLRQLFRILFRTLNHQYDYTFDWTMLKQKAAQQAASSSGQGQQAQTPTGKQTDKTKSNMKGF
Casein kinase I isoform gamma-1 (Homo sapiens), sequence (Q9HCP0 whole entry, looked up, canonical isoform): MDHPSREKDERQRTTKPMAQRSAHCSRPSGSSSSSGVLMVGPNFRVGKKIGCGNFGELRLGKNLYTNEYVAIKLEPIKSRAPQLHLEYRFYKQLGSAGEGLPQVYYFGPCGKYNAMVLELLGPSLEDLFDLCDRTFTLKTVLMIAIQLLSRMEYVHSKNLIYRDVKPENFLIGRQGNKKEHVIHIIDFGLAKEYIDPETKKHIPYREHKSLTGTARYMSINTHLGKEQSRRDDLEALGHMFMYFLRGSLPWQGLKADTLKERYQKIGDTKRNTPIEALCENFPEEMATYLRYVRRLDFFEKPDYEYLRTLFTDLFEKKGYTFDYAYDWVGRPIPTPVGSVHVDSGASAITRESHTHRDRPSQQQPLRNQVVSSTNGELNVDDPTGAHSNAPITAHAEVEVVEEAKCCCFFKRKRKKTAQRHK

SMILES	inhibition [1] [%]	inhibition [2] [%]	inhibition [3] [%]	inhibition [4] [%]	inhibition [5] [%]	inhibition [6] [%]	inhibition [7] [%]	inhibition [8] [%]	inhibition [9] [%]	inhibition [10] [%]	inhibition [11] [%]	inhibition [12] [%]	inhibition [13] [%]	inhibition [14] [%]	inhibition [15] [%]	inhibition [16] [%]	inhibition [17] [%]	inhibition [18] [%]	inhibition [19] [%]	inhibition [20] [%]
CN(C)CCOc1ccc(-c2nc(-c3ccncc3)c(-c3ccc4c(c3)CC/C4=N\O)[nH]2)cc1	3.98	1.85	2.25	3.34	2.43	3.41	7.2	2.51	4.6	2.26	4.12	3.08	3.59	1.59	5.87	1.86	11.1	6.01	7.95	3.78
CS(=O)(=O)CCNCc1ccc(-c2ccc3ncnc(Nc4ccc(OCc5ccccc5)c(C(F)(F)F)c4)c3c2)o1	1.05	3.83	3.88	0.53	0.75	2.27	0.82	3.86	8.13	3.82	4.2	3.19	2.56	0.28	1.7	6.22	8.37	2.59	4.6	0.51
Fc1cccc(COc2ccc(Nc3ncnc4sc(-c5ccco5)cc34)cc2Cl)c1	2.89	2.79	3.11	0.52	2.23	3.24	3.14	4.55	4.42	4.05	4.82	3.95	3.97	-1.09	1.41	2.79	2.68	3.66	6.69	-0.59
CC(=O)Nc1cccc(C#Cc2cncnc2Nc2ccc(OCc3cccc(F)c3)c(Cl)c2)c1	3.45	1.34	0.24	0.06	-1.88	-1.79	3.28	2.22	2	0.52	2.49	2.41	1.12	-0.4	0.31	0.72	1.81	2	0.87	1.66
NS(=O)(=O)c1ccc(N/N=C2\C(=O)Nc3ccc4ncccc4c32)cc1	50.4	5.63	34.9	0.69	4.1	4.04	21.3	2.39	8.12	1.41	7.05	1.94	12.7	61.3	80.5	93.4	86.6	83.1	84.3	79.7
CCc1nn2ncccc2c1-c1ccnc(NC2CC2)n1	3.02	1.98	3.93	1.82	2.06	4.3	15.9	1.08	2.03	1.32	2.18	1.24	0.68	2.52	6.8	3.24	10.4	2.25	9.7	-0.69
CS(=O)(=O)CCNCc1coc(-c2ccc3ncnc(Nc4ccc(OCc5ccccc5)cc4)c3c2)c1	2.44	1.84	3.84	2.99	2.93	1.56	4.42	1.97	2.4	1.63	1.86	1.74	1.31	2.51	1.71	2.91	2.02	1.53	3.24	-3.62
COc1cc(N2CCN(C(C)C)CC2)ccc1Nc1nc(Nc2ccc(F)cc2C(N)=O)c2cc[nH]c2n1	6.76	82.8	95.4	58.6	90.8	12.4	58.3	9.86	42.2	7.97	40.8	14.7	59	1.39	1.85	2.71	0.03	0.79	0.42	-2.54
c1ccc(COc2ccc(Nc3ncnc4ccc(-c5ccco5)cc34)cc2)cc1	0.67	-0.63	0.68	0.44	-0.19	-0.74	0.74	0.87	1.15	1.03	0.91	0.33	1.68	0.19	2.26	1.69	1.48	0.66	2.25	0.53
COc1cccc(-n2ncc3c(N/N=C/c4ccc(F)cc4)ncnc32)c1	6.85	3.31	5.3	4.45	2.25	4.03	4.98	3.78	4.75	3.98	4.65	3.39	3.4	9.55	35.5	10.1	48.5	5.86	15.5	3.62
CC(C)(CO)CNC(=O)c1ccc2c(c1)/C(=N/Nc1ccc(S(N)(=O)=O)cc1)C(=O)N2	63.4	0.17	11	0.45	-0.69	-1.33	7.84	0.88	4.11	0.93	3.6	1.31	8.37	37.2	74.8	87.3	93.6	68.4	81.2	48.5
FC(F)(F)c1cccc(-c2nn3ncccc3c2-c2ccnc(Nc3ccc4c(c3)OCCO4)n2)c1	2.28	2.75	1.2	-0.07	-1.1	1.53	4.39	2.58	4.21	1.92	3.28	1.54	4.56	1.58	3.23	1.29	0.77	4.14	4.5	1.7
COc1cccc(-c2c[nH]c3c(N/N=C/c4ccncc4)ncnc23)c1	34.6	1.82	-0.71	0.73	-2.11	5.65	7.98	1.21	4.05	0.6	4.26	1.09	4.42	42	74.2	30.4	73.7	9.46	45.5	6.61
